Test results reported in ChEMBL document CHEMBL1157539, “Thousands of chemical starting points for antimalarial lead identification” (Nature, 2010).

Experiments:
Type in all cases: functional
Plasmodium falciparum [1] = assay: GSK_TCMDC: Inhibition of Plasmodium falciparum 3D7 in whole red blood cells, using parasite LDH activity as an index of growth. Test compounds present at 2uM
Plasmodium falciparum [2] = assay: GSK_TCMDC: Inhibition of Plasmodium falciparum Dd2 in whole red blood cells, using parasite LDH activity as an index of growth. Test compounds present at 2uM
HepG2 = assay: GSK_TCMDC: Percent inhibition of human HepG2 cell line. Test compounds present at 10uM.

Structure (SMILES)	Inhibition (Plasmodium falciparum [1]) [%]	Inhibition (Plasmodium falciparum [2]) [%]	Inhibition (HepG2) [%]
COc1cccc(CC(=O)NC2CCN(c3ccnc4cc(Cl)ccc34)C2)c1.O=C(O)C(F)(F)F (stereo not given)	100	85	9
CCC[C@@H](C(=O)NCCc1cccc(OC)c1)N1C(=O)c2c(ccc(OC)c2OC)C1C(=O)Nc1c(C)cccc1C (stereo not given in full)	94	32	6
CC(=O)Nc1ccc(-c2nc3ccc(-c4nc5ccc(NC(C)=O)cc5[nH]4)cc3[nH]2)cc1	99	99	0
CC(C)NCc1ccc(-c2cccc(NC(=O)c3ccc(C#N)cc3)c2)cc1.O=C(O)C(F)(F)F	100	19	8
COc1ccc2cc(CNCCCCCCNCc3ccc4cc(OC)ccc4c3)ccc2c1.CS(=O)(=O)O	100	92	100
Cc1cc(N)c2cc(NC(=O)c3ccc4ccccc4c3)ccc2n1.Cl	100	99	33
COc1ccc(-c2cc(-c3nc4cc(C(=O)N5CCOCC5)ccc4[nH]3)c(=O)n(C)c2)cc1OC.O=C(O)C(F)(F)F	93	95	6
CCNc1cc(C(=O)N[C@@H](Cc2ccccc2)[C@H](O)CNC2(C)CCCCC2)cc(N2CCCCS2(=O)=O)c1.Cl	100	98	13
Cc1cccc2nc(-c3ccc(-c4ccc(CN5CCN(CCN6CCOCC6)CC5)cc4)s3)[nH]c12.O=C(O)C(F)(F)F	100	99	41
CCN(CC)CCCNc1nccc(N2CCc3ncnc(Nc4ccc(OCc5cccc(F)c5)c(Cl)c4)c3C2)n1	100	95	100
